This assay can be described thus: NCI Yeast Anticancer Drug Screen. Data for the wt1 strain (AID 149).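 Further: 0% = growth of vehicle-treated wt1 cultures.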 Particulars: S. cerevisiae wt1 strain (SPY 50644) growth inhibition, active compounds read high. The protocol:
Growth inhibition of yeast strains with defined genetic alterations is measured as a screen for potential anti-cancer activity. Selected strains with alterations in DNA damage repair or cell cycle control were exposed to compounds and growth inhibition was measured relative to vehicle treated controls. The strain used in this assay is wt1

Compounds without any hit were thinned out: in the full panel of roughly 79,000, 15% have a hit. Active and inactive are the calls of the source. No stated cut-off is given here; in the data, active means growth inhibition above about 70%; inactive means the rest.

Regarding `COc1ccc(C(NCCNC(c2ccc(OC)c(OC)c2)c2cc3c(cc2O)OCO3)c2cc3c(cc2O)OCO3)cc1OC` (stereo not given), the growth inhibition was 4% (inactive) (at 1.2 µM); -2% (inactive) (at 3.7 µM); 2% (inactive) (at 11.0 µM); 29% (inactive) (at 33.0 µM); 99% (active) (at 100.0 µM).
Taken in the same sequence, the figures for `O=C1OC(OC/C(Br)=C(\Br)COC2OC(=O)C(Cl)=C2Cl)C(Cl)=C1Cl` (stereo not given) were 0% (inactive), 0% (inactive), 2% (inactive), 8% (inactive) and 18% (inactive).
On to `O=C(NNc1ccccc1)C(O)C(O)C(O)C(O)C(O)CO` (stereo not given), for which the growth inhibition was 4% (inactive) (at 1.2 µM); 12% (inactive) (at 3.7 µM); 31% (inactive) (at 11.0 µM); 52% (inactive) (at 33.0 µM); 70% (active) (at 100.0 µM).
The like results for `COc1cc(O)c(O)c(C(C)(C)C)c1` were, in that order, -1% (inactive), -1% (inactive), 4% (inactive), 3% (inactive) and 4% (inactive).
The like results for `Cc1ccc(S/C(=C\C(=O)O)c2ccccc2)cc1` were, in that order, -6% (inactive), -7% (inactive), -8% (inactive), -2% (inactive) and 10% (inactive).
Taken in the same sequence, the figures for `CCCCCCCCCCCC(O)S(=O)(=O)O` (stereo not given) were -2% (inactive), -1% (inactive), -4% (inactive), 1% (inactive) and 15% (inactive).
On to `CN(C)c1ccc(N=Nc2ccncc2)cc1`, for which the growth inhibition by setting is: (at 1.2 µM) -7% (inactive); (at 3.7 µM) -3% (inactive); (at 11.0 µM) -1% (inactive); (at 33.0 µM) -1% (inactive); (at 100.0 µM) 40% (inactive).
As for `CCCCN(CCCC)CCC(O)c1cc2c(Cl)cc(Cl)cc2c2cc(C(F)(F)F)ccc12` (stereo not given), the growth inhibition runs as follows: (at 1.2 µM) -2% (inactive); (at 3.7 µM) 0% (inactive); (at 11.0 µM) 93% (active); (at 33.0 µM) 98% (active); (at 100.0 µM) 96% (active).

These data come from PubChem BioAssay (NCI).
